From the supplement of paper PMC11732987, “Enantioselective OTUD7B fragment discovery through chemoproteomics screening and high-throughput optimisation” (Communications Chemistry, 2025)

target: USP10 (UniProt Q14694); assay: log2 ratio of Biotin-Ahx-Ub-VS probe labelling (fragment/DMSO); higher = less target engagement (more negative = stronger competition), active = hit call of the paper (q ≤ 0.05, log2 ratio ≤ -1); settings: compound concentration: 200 uM; treatment time: 3 h
Method in brief: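 HEK293T lysate (495 µg per sample, in Tris/CHAPS/IGEPAL buffer with protease inhibitors) was exposed in triplicate for 3 h to fragment at 200 µM or to vehicle, then to Biotin-Ahx-Ub-VS at 0.5 µM final for 1 h. Labelled DUBs were enriched on NeutrAvidin, digested with LysC and trypsin, and analysed by diaPASEF LC-MS/MS. Spectronaut label-free quantities were normalised to the global median, and values are average log2 ratios of fragment over vehicle from an unpaired t-test. Only proteins with ≥2 unique peptides were used.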

Sequence of USP10 (Q14694 whole entry, the tested form may be a part): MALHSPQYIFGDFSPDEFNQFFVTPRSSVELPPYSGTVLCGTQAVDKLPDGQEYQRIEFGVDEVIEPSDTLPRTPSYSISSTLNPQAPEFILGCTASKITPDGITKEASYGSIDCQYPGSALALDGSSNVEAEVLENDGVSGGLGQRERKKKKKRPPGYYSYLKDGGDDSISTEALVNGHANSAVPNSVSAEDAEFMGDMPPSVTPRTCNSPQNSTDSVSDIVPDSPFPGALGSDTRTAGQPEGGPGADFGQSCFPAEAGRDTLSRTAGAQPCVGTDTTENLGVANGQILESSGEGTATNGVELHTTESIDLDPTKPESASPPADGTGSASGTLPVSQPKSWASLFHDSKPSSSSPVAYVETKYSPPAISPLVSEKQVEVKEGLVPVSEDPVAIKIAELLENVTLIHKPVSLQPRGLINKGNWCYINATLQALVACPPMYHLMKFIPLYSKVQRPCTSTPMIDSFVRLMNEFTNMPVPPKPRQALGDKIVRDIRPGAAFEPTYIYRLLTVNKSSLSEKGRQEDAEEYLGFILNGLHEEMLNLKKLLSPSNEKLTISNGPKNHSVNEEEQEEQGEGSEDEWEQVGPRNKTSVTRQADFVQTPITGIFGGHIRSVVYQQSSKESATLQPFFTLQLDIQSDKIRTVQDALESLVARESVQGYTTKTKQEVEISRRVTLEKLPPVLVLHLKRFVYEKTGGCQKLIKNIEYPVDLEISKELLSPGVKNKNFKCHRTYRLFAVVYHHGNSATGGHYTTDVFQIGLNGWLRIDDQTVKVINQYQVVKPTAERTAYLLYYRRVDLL

log2 ratio of Biotin-Ahx-Ub-VS probe labelling, inactive:
Cl.Cn1cnc2cc(CNC(=O)CCl)ccc21 -0.194
N#Cc1ccc(CNC(=O)CCl)cc1 -0.0787
Cc1nc(CN2CCCN(C(=O)CCl)CC2)no1.Cl 0.0299
Cc1ccc(C)c(NC(=O)CCl)c1 -0.39
Cc1cc(CC(C)NC(=O)CCl)n[nH]1 (stereo not given) -0.0255
O=C(CCl)N1CCCN(C(=O)c2ccc(Cl)cc2)CC1 0.0223
Cl.O=C(CCl)NCCN1CCc2ccccc21 -0.344
CC1(NC(=O)CCl)CCS(=O)(=O)C1 (stereo not given) -0.235
N#Cc1ccc(Cl)cc1NC(=O)CCl -0.153
O=C(CCl)N1CCCC1c1ccsc1 (stereo not given) -0.161
O=C(CCl)NCc1ccc(N2CCOCC2)nc1 -0.0833
O=C(CCl)NCc1cccc(F)c1 -0.156
COc1ccccc1C(C)NC(=O)CCl (stereo not given) -0.0811
COc1ccc(Cl)cc1NC(=O)CCl -0.263
O=C(CCl)N1CCC(c2nc3ccccc3o2)CC1 -0.114
